This note sets out measurements from PubChem BioAssay AID1850 (Southern Research Specialized Biocontainment Screening …, 2009).

Among all 310,000 compounds or so, about 1,000 (0.32%) were called active. These entries were drawn from the full list. Potency and affinity values are given separately. A number with no mark means an inactive call. How the calls were made is not given here.

The experiment is described as follows: Inhibition of PhoP regulon, Salmonella typhi GFP reporter cells, confirmation, 4 h (AID 1850).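 Further: 0% = induced wells with vehicle and 100% = uninduced wells.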 The note with it: Salmonella Typhi PhoP-promoter GFP reporter, fluorescence, at 50 µM, hits give high values.
The inhibition is the change of the read-out against control, counted positive when it falls. Turning to `Cc1ccc(C(=O)Nc2ccccc2Sc2ccccc2)cc1`, the inhibition was 8.29%.
The figure for `Cc1ccc(C(=O)CC(=O)c2ccccc2)cc1` is 2.22%; for `Cc1cc(Nc2cccc(C(F)(F)F)c2)n2nc(C)nc2n1` it is 2.14%.
With `Brc1ccc2c(c1)C(C1=NCCN1)c1ccccc1CS2` (centres undefined) the figure was -3.48%; with `Clc1ccc2c(c1)C(OC1CN3CCC1CC3)c1ccccc1CS2` (centres undefined), -1.82%.
With `COc1ccc(C(=O)NCCCOC(=O)c2ccc(OC)cc2)cc1` the figure was -6.57%; with `CCOC(=O)c1sc(=NC(=O)c2ccc(F)cc2)n(C)c1C`, 0.21%.
Consider `Cc1cc(N2CCN(C3CCCCC3)CC2)nc2cccc(O)c12`, for which the inhibition was 40.7%.
With `Cc1cc(N2CCC(C)CC2)nc(-c2ccccc2O)n1` the figure was -7.47%; with `CN(C)c1ccc(/C=N/NC(=O)c2cccc(C(=O)N/N=C/c3ccc(N(C)C)cc3)n2)cc1`, -1.09%; with `COc1ccc(-c2ccc(=O)n(CC(=O)Nc3cccc(O)c3)n2)cc1OC`, -4.09%.
With `O=c1cc(CN2CCN(C/C=C/c3ccccc3)CC2)c2cc(O)c(-c3ccccc3)cc2o1` the figure was 1.7%.
The figure for `O=c1cc(CN2CCN(C/C=C/c3ccccc3)CC2)c2cc(O)ccc2o1` is 0.2%; for `COc1cc(C(=O)NCC(=O)OCC(=O)Nc2nnc(-c3ccccc3)o2)cc(OC)c1OC` it is 1.32%; for `COc1cccc(NS(=O)(=O)c2nc3nc(C)cc(C)n3n2)c1` it is 5.81%.
With `Cc1cc(C)n2nc(S(=O)(=O)NC(C)(C)C)nc2n1`, the inhibition was -11.7%.
With `CCOc1cc2[nH]c(=O)n(CCCC(=O)NCc3ccco3)c(=O)c2cc1OCC` the figure was -5.99%; with `O=C(CNS(=O)(=O)/C=C/c1ccccc1)OC1CCOC1=O` (centres undefined), -7.99%.
With `Cc1cc(C)n(C(C[N+](=O)[O-])c2ccc(Cl)cc2)n1` (centres undefined) the figure was 17.4%.
With `COc1ccc(C(C[N+](=O)[O-])n2nc(C)cc2C)cc1` (centres undefined) the figure was 3.95%; with `O=C(NCCCc1ccncc1)C1CCC(=O)N(Cc2ccc(Cl)cc2)C1` (centres undefined), 2.99%; with `CC(C)(C)NC(=S)NNC(=O)[C@H]1C[C@@H]1c1ccccc1`, -2.2%.
Regarding `CCCCOC(=O)Cn1c(=N)n(CCC)c2ccccc21`, the inhibition is -6.14%.
As for `CCCCOC(=O)Cn1c(=O)n(CC(=O)OCCCC)c2ccccc21`, the inhibition was 2.5%.
Turning to `CCCCCOC(=O)Cn1c(=O)oc2ccc(C)cc21`, the inhibition was -6.52%.
With `CCCCCCCCCCOC(=O)Cn1c(COc2ccccc2)[n+](C)c2ccccc21` the figure was 0.36%; with `Cc1cccc(OCCCCn2c(CO)nc3ccccc32)c1`, 1.97%; with `CN(C)C(=O)Oc1cccc(OCc2n(C)c3ccccc3[n+]2C)c1`, -12.8%.
With `CCCCCOC(=O)Cn1c(=O)oc2ccccc21` the figure was 4.41%.
The figure for `CCCCOC(=O)Cn1c2ccc(OC)cc2c2nc3ccccc3nc21` is -14.3%.
Consider `C=C(C)Cn1c(SCC(=O)N/N=C/c2ccccc2)nc2ccccc2c1=O`, for which the inhibition was 2.73%.
The figure for `CCOC(=O)C1CCCN(C(=O)CSc2ccccc2)C1` (centres undefined) is 0.88%; for `CC(C)(C)c1cc(NS(=O)(=O)c2cccs2)no1` it is 2.79%.
As to `CC(C)NC(=O)C1CCCN(S(=O)(=O)c2cccc3nonc23)C1` (centres undefined), the inhibition was 5.72%.
With `CSc1cnc2c(N)nc(N(C)C)nc2n1` the figure was -2.44%.
The figure for `CCOc1cc(NC(=O)C2CC2)c(OCC)cc1NC(=O)CCn1nnc2ccccc21` is 0.44%; for `CCn1cc(CN2CCC(n3nccc3NC(=O)C3CCCC3)CC2)c(C)n1` it is -10.6%; for `Brc1ccc(-c2nnc(-c3ccco3)o2)cc1` it is 7.53%.
The figure for `CCCCc1n(CC(=O)c2ccc(Cl)cc2)c2ccccc2[n+]1C` is 0.37%; for `CN(C)C(=O)Oc1ccc(OCc2n(C)c3ccccc3[n+]2C)cc1` it is -10.3%; for `Cc1nonc1OCCNCc1c(C(=O)N2CCCCCCC2)nc2ccc(Cl)cn12` it is 0.8%.
`Cc1ccc(CN2CC(C(=O)Nc3cc(S(C)(=O)=O)ccc3Cl)CC2=O)cc1` (centres undefined): the inhibition is -8.57%.
The figure for `CC1(C)Cc2cccc(OCC(=O)N3CCN(c4cccc(C(F)(F)F)c4)CC3)c2O1` is 7.47%; for `Cc1cc(Cl)cc(C)c1OCCNCc1ccccc1` it is -3.01%; for `Cc1cc(C)c(OCCNCc2ccccc2)c(C)c1` it is -8.25%.
With `Cc1cc(C)c(OCCCNCc2ccccc2)c(Br)c1` the figure was 13.8%.
As to `COCCCNCCCCOc1c(Cl)cc(C)cc1Br`, the inhibition was 1.04%.
With `CCn1c(N2CCN(CC(=O)Nc3cccc(C)c3C)CC2)nc2ccccc21` the figure was -2.87%.
With `Cc1cccc(NC(=O)CCNC(=O)c2ccco2)c1` the figure was -1.77%; with `CN(C)c1cnn(-c2ccccc2)c(=O)c1Cl`, -7.8%.
With `CC(C)(O)CC[C@H](OC(=O)c1ccccc1)[C@](C)(O)[C@H]1CC[C@@]2(O)C3=CC(=O)[C@@H]4C[C@@H](O)[C@H](O)C[C@]4(C)C3CC[C@]12C` (some centres undefined) the figure was 4.63%; with `COc1ccc(C(C)NC(=O)Cc2ccc(Br)cc2)cc1` (centres undefined), 3.69%.
Consider `CCOc1ccccc1NC(=O)c1cccc(NC(=O)C(C)C)c1`, for which the inhibition was -6.67%.
With `O=C(O)CCN1C(=O)CC(N2C(=O)/C(=C/c3ccc(Cl)cc3)SC2=S)C1=O` (centres undefined) the figure was -12.1%.
As for `O=C1CC(N2C(=O)/C(=C/C=C/c3ccccc3)SC2=S)C(=O)N1c1ccccc1` (centres undefined), the inhibition is -6.61%.
The figure for `Cc1ccc(S(=O)(=O)NNC(=O)c2cnn(-c3ccccc3)c2C(F)(F)F)cc1` is -1.38%; for `CC(C)(C)C(=O)Nc1ccccc1-c1nc2ccccc2[nH]c1=O` it is -6.56%; for `O=C(COc1ccccc1[N+](=O)[O-])Nc1ccc(N2CCN(C(=O)c3cccs3)CC2)cc1` it is 7.91%.
As to `Cc1cc(C(=O)N/N=C/c2ccc(Br)o2)n[nH]1`, the inhibition was -0.33%.
As to `O=C1C2C3C=CC(C3)C2C(=O)N1CCCCCCN1C(=O)C2C3C=CC(C3)C2C1=O` (centres undefined), the inhibition was 7.17%.
With `O=C1C=CC(=O)N1Cc1ccccc1` the figure was 18.2%.
On to `COc1ccc2nc(-c3ccccc3)nc(C3CCCCC3)c2c1`, for which the inhibition is -28.1%.
With `COc1ccc(Cl)cc1NC(=O)CN(C)C(=O)c1cc2c(s1)CCC(C)C2` (centres undefined) the figure was -5.36%; with `Cc1c(CN(C)C)c2c(n1C)C(=O)c1ccc(Br)cc1-2`, -10.7%.
The figure for `Cc1c(CN(C)C)c2c(n1Cc1ccccc1)C(=O)c1ccccc1-2` is 5.65%.
With `O=C(c1nc2ccccn2c1CNCCn1ccc2ccccc21)N1CCOCC1` the figure was -10.1%; with `COc1ccccc1-c1ccc2nnc(SCC(=O)N3CCCC3)n2n1`, 3.68%; with `Cc1ccc(-n2c3nc(=O)n(C)c(=O)c-3cc3ccccc32)cc1`, 8.69%.
For `CCn1nc(-c2ccccc2)nc2c(=O)n(C)c(=O)nc1-2`, the inhibition is 14.7%.
With `Cc1ccccc1-n1c2nc(=O)n(C)c(=O)c-2cc2ccccc21` the figure was -5.45%; with `Cn1nc(-c2ccccn2)nc2c(=O)n(C)c(=O)nc1-2`, 13.1%.
The figure for `Nc1nonc1-n1nnc(C(=O)N/N=C/c2ccc(F)cc2)c1-c1ccc2c(c1)OCO2` is 3.99%; for `CC(C)c1ccc(NC(=O)C2CCN(S(C)(=O)=O)CC2)cc1` it is 9.77%; for `O=C(CN1CCN(c2ccccn2)CC1)NC1CCCC1` it is -2.6%.
With `CCOC(=O)CCC(=O)O[C@H]1[C@H](O[C@@H]2[C@@H](C)[C@H](O[C@H]3C[C@@](C)(OC)[C@@H](O)[C@H](C)O3)[C@@H](C)C(=O)O[C@H](CC)[C@@](C)(O)[C@H](O)[C@@H](C)C(=O)[C@H](C)C[C@@]2(C)O)O[C@H](C)C[C@@H]1N(C)C` the figure was 12.7%; with `CC[C@H]1OC(=O)[C@H](C)[C@@H](O[C@H]2C[C@@](C)(OC)[C@@H](O)[C@H](C)O2)[C@H](C)[C@@H](O[C@@H]2O[C@H](C)C[C@H](N(C)C)[C@H]2O)[C@](C)(O)C[C@@H](C)C(=NOCOCCOC)[C@H](C)[C@@H](O)[C@]1(C)O`, -1.81%; with `CCC1OC(=O)C(C)C(OC2C[C@@](C)(OC)C(O)C(C)O2)C(C)C(O[C@@H]2OC(C)CC(N(C)C)C2O)[C@](C)(O)CC(C)C(=NOCOCCOC)C(C)C(O)[C@]1(C)O` (some centres undefined), 2.39%.
`COc1ccccc1C(C(=O)NCc1ccc(F)cc1)N(C(=O)c1csnn1)C1CC1` (centres undefined): the inhibition was -0.44%.
As to `CCN(CC)S(=O)(=O)c1ccc(OC)c(NC(=O)c2ccc(-n3cncn3)c([N+](=O)[O-])c2)c1`, the inhibition was 1.29%.
Consider `O=C(Cn1c(=O)oc2ccccc21)NCCc1ccccc1`, for which the inhibition is -10.1%.
For `Cc1cc(C)cc(NC(=O)CSc2nccn2Cc2ccco2)c1`, the inhibition was -0.51%.
The figure for `COc1cc(CNC2CCCC2)cc(Cl)c1OCc1ccc(F)cc1` is 7.58%; for `OCCCCNCc1ccc(OCc2ccccc2Cl)cc1` it is 26.2%; for `COc1cc(CNCCc2ccccc2)ccc1OCc1ccc(Cl)nc1` it is 26.7%.
The figure for `COc1cc(CNCCO)cc(Cl)c1OCc1ccccc1Cl` is -3.95%.
Consider `COc1ccccc1CCNCc1ccc(OC)c(OCc2ccccc2)c1`, for which the inhibition was -4.13%.
The figure for `COc1cc(CNC2CCCC2)cc(Cl)c1OCc1ccccc1F` is 11.7%; for `COc1cc(CNCCO)cc(Br)c1OCc1ccccc1Cl` it is 9.5%.
With `OCCNCc1ccc(OCc2ccc(Cl)cc2Cl)cc1` the figure was 6.74%.
